# Results taken from PubChem BioAssay.
# The source made the active and inactive calls.
# Tests used:
# [1] = binders of probe aFSTL3 on microarray, primary screen, stem cell growth factor project, biochemical, small-molecule microarray, fluorescence 635/667 (AID 1064); conditions: higher = more signal;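 further: measures binding of the biotinylated anti-FSTL3 antibody to printed compounds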
# [2] = binders from COS7 lysate, DM2A8 probe, primary screen, torsin A project, cell lysate, small-molecule microarray, fluorescence 635/667 (AID 1065); conditions: higher = more signal, COS7 lysate expressing mutant human TOR1A
# [3] = binders of probe aFGF2 on microarray, primary screen, stem cell growth factor project, biochemical, small-molecule microarray, fluorescence 635/667 (AID 1067); conditions: higher = more signal;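 further: measures binding of biotinylated aFGF2 protein to printed compounds on slides; z-score merges feature fluorescence and signal-to-noise across triplicate slides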
# [4] = binders of probe aFGF10 on microarray, primary screen, stem cell growth factor project, biochemical, small-molecule microarray, fluorescence 635/667 (AID 1071); conditions: higher = more signal;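 further: score merges 667 nm spot intensity and signal to noise from triplicate slides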
# [5] = molecular target: Neurogenic locus notch homolog protein 2 (Homo sapiens) (UniProt Q04721); assay: Notch2 binders on small-molecule microarrays, primary screen, biochemical, small-molecule microarray, 635 nm fluorescence, stem cell growth factors (AID 1073); conditions: Notch2 binding, higher = more signal
# Sequence of Neurogenic locus notch homolog protein 2 (Homo sapiens) (Q04721 whole entry, looked up, canonical isoform): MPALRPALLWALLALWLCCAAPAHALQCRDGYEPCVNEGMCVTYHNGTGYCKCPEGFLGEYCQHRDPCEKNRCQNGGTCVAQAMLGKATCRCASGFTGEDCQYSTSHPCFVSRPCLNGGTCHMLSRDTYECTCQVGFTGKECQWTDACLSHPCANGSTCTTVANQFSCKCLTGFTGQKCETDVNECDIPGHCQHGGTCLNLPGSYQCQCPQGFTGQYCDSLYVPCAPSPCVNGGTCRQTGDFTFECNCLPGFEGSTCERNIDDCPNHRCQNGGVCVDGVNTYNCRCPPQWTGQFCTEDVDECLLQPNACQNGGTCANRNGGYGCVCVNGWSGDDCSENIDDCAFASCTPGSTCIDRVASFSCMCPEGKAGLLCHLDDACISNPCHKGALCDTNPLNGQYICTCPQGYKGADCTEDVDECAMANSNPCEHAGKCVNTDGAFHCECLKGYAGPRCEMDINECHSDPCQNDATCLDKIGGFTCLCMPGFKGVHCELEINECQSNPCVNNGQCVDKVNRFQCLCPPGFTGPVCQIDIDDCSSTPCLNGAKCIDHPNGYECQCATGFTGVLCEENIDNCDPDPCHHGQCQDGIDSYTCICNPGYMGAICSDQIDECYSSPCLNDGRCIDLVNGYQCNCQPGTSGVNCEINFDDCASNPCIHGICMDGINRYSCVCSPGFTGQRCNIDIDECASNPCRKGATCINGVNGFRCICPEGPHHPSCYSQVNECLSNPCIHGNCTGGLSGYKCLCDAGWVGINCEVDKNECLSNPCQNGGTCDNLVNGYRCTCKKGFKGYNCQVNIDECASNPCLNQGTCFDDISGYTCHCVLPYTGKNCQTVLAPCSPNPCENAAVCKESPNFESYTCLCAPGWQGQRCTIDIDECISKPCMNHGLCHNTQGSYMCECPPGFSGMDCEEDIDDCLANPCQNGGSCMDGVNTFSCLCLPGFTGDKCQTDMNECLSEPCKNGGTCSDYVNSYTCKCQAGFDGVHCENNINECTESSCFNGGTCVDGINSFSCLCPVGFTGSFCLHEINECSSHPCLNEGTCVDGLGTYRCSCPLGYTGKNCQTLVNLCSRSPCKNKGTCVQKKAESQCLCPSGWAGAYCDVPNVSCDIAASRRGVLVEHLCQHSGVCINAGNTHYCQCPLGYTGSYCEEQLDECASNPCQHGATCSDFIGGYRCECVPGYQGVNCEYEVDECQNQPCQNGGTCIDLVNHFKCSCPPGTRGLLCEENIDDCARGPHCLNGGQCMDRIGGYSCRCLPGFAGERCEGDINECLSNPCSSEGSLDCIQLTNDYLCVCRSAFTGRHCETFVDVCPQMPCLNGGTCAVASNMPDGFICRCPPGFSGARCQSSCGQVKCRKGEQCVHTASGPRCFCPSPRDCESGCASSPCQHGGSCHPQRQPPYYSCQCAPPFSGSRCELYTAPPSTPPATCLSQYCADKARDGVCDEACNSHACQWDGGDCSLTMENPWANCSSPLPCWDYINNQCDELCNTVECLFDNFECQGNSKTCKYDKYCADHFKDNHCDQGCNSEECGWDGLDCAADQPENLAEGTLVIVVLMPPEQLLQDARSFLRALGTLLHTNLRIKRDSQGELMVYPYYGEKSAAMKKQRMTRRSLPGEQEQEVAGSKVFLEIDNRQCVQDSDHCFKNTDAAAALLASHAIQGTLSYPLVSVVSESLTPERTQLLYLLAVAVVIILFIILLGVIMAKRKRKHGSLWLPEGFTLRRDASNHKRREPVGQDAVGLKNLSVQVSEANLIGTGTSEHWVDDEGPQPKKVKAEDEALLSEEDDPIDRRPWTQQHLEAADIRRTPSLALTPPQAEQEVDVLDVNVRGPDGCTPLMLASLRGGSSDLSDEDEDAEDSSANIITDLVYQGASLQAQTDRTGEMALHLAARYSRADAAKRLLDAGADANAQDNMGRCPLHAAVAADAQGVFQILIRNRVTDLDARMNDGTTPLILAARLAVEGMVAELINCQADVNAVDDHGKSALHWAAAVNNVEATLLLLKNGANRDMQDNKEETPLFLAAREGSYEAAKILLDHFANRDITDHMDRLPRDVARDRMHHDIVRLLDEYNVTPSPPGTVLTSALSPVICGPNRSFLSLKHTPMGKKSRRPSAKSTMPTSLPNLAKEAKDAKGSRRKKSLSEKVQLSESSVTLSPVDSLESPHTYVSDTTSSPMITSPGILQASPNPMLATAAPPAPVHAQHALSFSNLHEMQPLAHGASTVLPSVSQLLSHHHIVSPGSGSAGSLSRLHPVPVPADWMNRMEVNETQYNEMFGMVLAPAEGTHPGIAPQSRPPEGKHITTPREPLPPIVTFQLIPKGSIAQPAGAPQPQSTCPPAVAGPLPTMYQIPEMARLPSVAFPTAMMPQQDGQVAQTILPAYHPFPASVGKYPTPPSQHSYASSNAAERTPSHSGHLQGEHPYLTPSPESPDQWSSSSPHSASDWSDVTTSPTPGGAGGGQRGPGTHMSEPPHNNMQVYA
# [6] = molecular target: Pro-neuregulin-1, membrane-bound isoform (Homo sapiens) (UniProt Q02297); assay: NRG1 binders on small-molecule microarrays, primary screen, psychiatric disease protein project, biochemical, small-molecule microarray, fluorescence 635/667 (AID 1075); conditions: NRG1 binding, 635 nm fluorescence, higher = more signal;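 further: score combines 667 nm spot fluorescence with signal to noise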
# Sequence of Pro-neuregulin-1, membrane-bound isoform (Homo sapiens) (Q02297 whole entry, looked up, the tested form may be a part, canonical isoform): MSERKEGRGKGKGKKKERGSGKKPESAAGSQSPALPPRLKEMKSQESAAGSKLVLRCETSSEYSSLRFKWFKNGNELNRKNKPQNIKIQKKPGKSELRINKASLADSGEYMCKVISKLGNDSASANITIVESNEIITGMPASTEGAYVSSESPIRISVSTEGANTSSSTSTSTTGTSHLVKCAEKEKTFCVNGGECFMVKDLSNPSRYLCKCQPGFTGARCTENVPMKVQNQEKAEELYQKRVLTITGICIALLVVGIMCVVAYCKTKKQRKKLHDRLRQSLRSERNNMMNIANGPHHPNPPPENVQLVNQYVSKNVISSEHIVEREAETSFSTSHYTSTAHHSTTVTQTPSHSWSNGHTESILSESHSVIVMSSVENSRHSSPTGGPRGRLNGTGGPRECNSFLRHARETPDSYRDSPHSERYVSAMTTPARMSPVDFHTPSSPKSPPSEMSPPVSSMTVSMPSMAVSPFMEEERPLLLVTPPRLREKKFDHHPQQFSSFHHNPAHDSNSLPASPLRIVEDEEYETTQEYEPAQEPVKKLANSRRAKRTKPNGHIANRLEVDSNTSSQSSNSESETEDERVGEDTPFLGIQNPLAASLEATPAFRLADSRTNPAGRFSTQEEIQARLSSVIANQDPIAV
# [7] = tested on: Neuregulin-1 EGF-like domain; assay: binders of neuregulin-1 EGF-like domain, primary screen, biochemical, small-molecule microarray, 635 nm fluorescence (AID 1081); conditions: small-molecule microarray binding, higher = more signal;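 further: binding of the protein to compounds printed on small-molecule microarray slides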
# [8] = FRG1 promoter luciferase signal modulators, primary screen, FRG1 inhibition for FSHD, cell-based, C2C12 myotubes, firefly/Renilla luciferase, luminescence (AID 1084); conditions: higher = more signal, called active from +8 up or from −8 down
# [9] = binders of probe aFST on microarray, primary screen, stem cell growth factor project, biochemical, small-molecule microarray, fluorescence 635/667 (AID 1086); conditions: higher = more signal;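 further: score merges 667 nm fluorescence with signal-to-noise of each printed compound spot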
# [10] = binders of probe aHhip on microarray, primary screen, stem cell growth factor project, biochemical, small-molecule microarray, fluorescence 635/667 (AID 1087); conditions: higher = more signal;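 further: score merges spot fluorescence at 667nm with spot signal to noise ratio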
# [11] = tested on: PRMT1 (protein arginine N-methyltransferase 1); assay: PRMT1 binders on small-molecule microarrays, primary screen, biochemical, small-molecule microarray, 635 nm fluorescence (AID 1088); conditions: small-molecule microarray binding, higher = more signal;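 further: binding of Prmt1 protein to compounds spotted on small-molecule microarray slides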
# [12] = yeast growth modulation, basal conditions, primary screen, YJM789 clinical isolate, OD600, 24 h (AID 1089);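 further: growth of clinical yeast isolate S. cerevisiae YJM 789 seeded 1000 cells per well; test concentration not given here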; conditions: S. cerevisiae YJM789 growth, higher = more signal, called active from +8 up or from −8 down
# [13] = fission yeast growth modulation, primary screen, strain 972, OD600, 24 h, no modulator (AID 1090);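 further: basal condition with compound alone and no growth modifier present; test concentration not given here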; conditions: S. pombe 972 growth, higher = more signal, called active from +8 up or from −8 down
# [14] = S. cerevisiae growth modulation with rapamycin, primary screen, strain BY4716, OD600, 96 h (AID 1091); conditions: higher = more signal, called active from +8 up or from −8 down; further: test concentration not given here
# [15] = molecular target: Torsin-1A-interacting protein 2 (Homo sapiens) (UniProt Q8NFQ8); assay: LULL1 binders on small-molecule microarray, primary screen, cell lysate, human LULL1 lysate, 635/667 nm fluorescence (AID 1092); conditions: hLULL1 lysate binding, 635 nm fluorescence, higher = more signal;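 further: probe is lysate of COS7 cells overexpressing human LULL1; score merges per-feature 667 nm fluorescence with signal-to-noise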
# Sequence of Torsin-1A-interacting protein 2 (Homo sapiens) (Q8NFQ8 whole entry, looked up): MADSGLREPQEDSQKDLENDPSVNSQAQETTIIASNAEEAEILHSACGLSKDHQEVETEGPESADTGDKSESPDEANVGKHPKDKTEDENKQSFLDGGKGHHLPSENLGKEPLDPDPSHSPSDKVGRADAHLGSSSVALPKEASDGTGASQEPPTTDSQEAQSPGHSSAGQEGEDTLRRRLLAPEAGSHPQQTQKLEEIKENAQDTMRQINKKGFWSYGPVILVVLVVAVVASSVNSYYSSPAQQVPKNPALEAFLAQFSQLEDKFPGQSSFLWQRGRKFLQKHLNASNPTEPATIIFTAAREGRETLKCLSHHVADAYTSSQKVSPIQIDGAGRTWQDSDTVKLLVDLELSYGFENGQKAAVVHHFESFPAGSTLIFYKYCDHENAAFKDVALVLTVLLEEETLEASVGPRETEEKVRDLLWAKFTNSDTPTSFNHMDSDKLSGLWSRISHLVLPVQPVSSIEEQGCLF
# [16] = E. coli growth modulation, two-sided OD650, primary screen, E. coli filamentation project, strain DRC41, 24 h (AID 1093); conditions: OD650, 24 h, higher = more signal, called active from +8 up or from −8 down;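 further: MC1000 strain lacking acrAB efflux and sulA so SOS filamentation is blocked; test concentration not given here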
# [17] = small-molecule microarray binders of probe aLefty2, primary screen, biochemical, biotinylated probe, 635/667 nm fluorescence (AID 1094); conditions: higher = more signal;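 further: score merges spot fluorescence near 667 nm with spot signal-to-noise ratio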
# [18] = tested on: Noggin (protein binding on small-molecule microarray); assay: Noggin binders on small-molecule microarray, primary screen, biochemical, 635/667 nm fluorescence (AID 1095); conditions: 635 nm fluorescence, higher = more signal;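 further: score merges 667 nm feature fluorescence with signal to noise over triplicate slides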
# [19] = molecular target: Neurogenic locus notch homolog protein 3 (Homo sapiens) (UniProt Q9UM47); assay: NOTCH3 binders on small-molecule microarray, primary screen, biochemical, 635/667 nm fluorescence (AID 1096); conditions: NOTCH3 binding, 635 nm fluorescence, higher = more signal
# [20] = small-molecule microarray binders of probe aEGFR, primary screen, biochemical, biotinylated probe, 635/667 nm fluorescence (AID 1097); conditions: higher = more signal;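 further: probe is a biotinylated anti-EGFR antibody binding compounds printed on slides; score combines fluorescence near 667 nm and signal to noise of each spot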
Compound,composite z-score [1],composite z-score [2],composite z-score [3],composite z-score [4],composite z-score [5],composite z-score [6],composite z-score [7],z-score [8],composite z-score [9],composite z-score [10],composite z-score [11],z-score [12],z-score [13],z-score [14],composite z-score [15],z-score [16],composite z-score [17],composite z-score [18],composite z-score [19],composite z-score [20]
C=CCN1C(=O)[C@@]2(O[C@@H](CCn3cc(CCO)nn3)[C@H]([Si](C)(C)c3ccc(OC)cc3)[C@H]2C)c2cc(N3C(=O)c4cccc5cccc3c45)ccc21,-0.323,0.749,-0.0839,0.569,0.705,1.11,0.813,-2.79 (inactive),0.42,0.142,0.949,-0.309 (inactive),0.593 (inactive),13.5 (active),0.875,2.4 (inactive),-0.0592,0.412,1.07,-0.0332
CO[C@H]1O[C@H](CO)[C@@H](OC(=O)Nc2ccccc2)[C@H](OC(=O)Nc2ccc3c(c2)OCO3)[C@H]1OC(=O)Nc1ccc2c(c1)OCO2,0.381,0.45,0.128,0.7,1.29,1.61,1.23,4.5 (inactive),0.29,-0.175,1.56,0.648 (inactive),0.494 (inactive),2.28 (inactive),2.8,2.75 (inactive),0.0789,0.128,1.06,-0.0527
CC(C)C[C@@H]1NC(=O)[C@@H]2C[C@H](C(=O)NCCCCCNC(=O)CS)[C@H](c3cccc(OCCO)c3)N2C1=O,0.0138,1.55,-0.0332,0.355,0.947,1.35,1.29,0.152 (inactive),0.35,-0.286,1.55,-1.66 (inactive),-0.926 (inactive),-0.565 (inactive),2.23,2.24 (inactive),-0.0153,1.44,1.06,0.133
C[N+](C)(C)CCCC[C@@H]1NC(=O)[C@H]2C[C@@H](C(=O)NCCCCCN)[C@@H](c3cccc(OCCO)c3)N2C1=O,0.89,0.419,-0.0164,0.372,0.529,2.07,0.739,-0.309 (inactive),1.69,0.242,0.665,-0.706 (inactive),-2.62 (inactive),-0.207 (inactive),2.7,2.4 (inactive),0.739,0.387,0.526,0.162
COc1ccc([Si](C)(C)[C@@H]2[C@@H](CC(=O)N3CCC[C@H]3CO)O[C@]3(C(=O)N(Cc4ccc(I)cc4)c4ccccc43)[C@H]2C)cc1,0.035,0.356,-0.142,0.254,0.806,0.805,1.22,-1.71 (inactive),0.357,0.281,1.56,-1.41 (inactive),-0.398 (inactive),-0.309 (inactive),1.53,2.22 (inactive),0.0662,0.982,1.13,0.0152
